Shown are actives, neighbours in structure and some others; about 1.8% of the full set was active somewhere.
MBD2 inh: inhibitors of human MBD2 binding to methylated oligonucleotide | Q9UBB5 | TR-FRET | inhibition, % at 4.4 µM | 0.31% of 370,000 active | AID 686964; in the data active = inhibition above about 13%
UHRF1 binding: human UHRF1 methylated DNA binding inhibitors. 0.75% of 370,000 active. inhibition, % at 4.4 µM. AID 687016. UHRF1 binding to methylated oligo, TR-FRET; in the data active = inhibition above about 21%;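 note: UHRF1 SRA domain binding a hemimethylated CpG hairpin DNA probe; 0% = median of test compound wells and 100% = reference inhibitor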
UBC13 inh: blocks human UBC13 polyubiquitin chain formation; TR-FRET; inhibition, % at 20 µM; AID 485273; P61088; 0.47% of 330,000 active; in the data active = inhibition above about 45%, passing the limit was not always enough
Target sequence (P61088 whole entry, looked up): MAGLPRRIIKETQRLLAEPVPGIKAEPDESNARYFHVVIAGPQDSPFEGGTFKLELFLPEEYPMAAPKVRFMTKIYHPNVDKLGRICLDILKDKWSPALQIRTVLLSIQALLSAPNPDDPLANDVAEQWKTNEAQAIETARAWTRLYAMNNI
Neddylation inh: blocks human cullin neddylation; AID 651699; TR-FRET cullin neddylation, biochemical; P61081+Q13564; calls only at 25 µM; 0.58% of 360,000 active; in the data active = inhibition above about 36%
Neddyl inh conf: confirmation of human cullin neddylation inhibitors. AID 652217. TR-FRET cullin neddylation biochemical assay. shares compounds with Neddylation inh. 13% of 1,800 active. calls only at 25 µM; in the data active = inhibition above about 40%;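 note: neddylation substrate is the cullin 1 ring ligase complex with SKP2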
* marks the source's active call; other numbers are inactive results; i = inactive; . = no result shown; + = active, no number.

SMILES | MBD2 inh | UHRF1 binding | UBC13 inh | Neddylation inh | Neddyl inh conf
Cc1ccc(SC2CCN(C(=O)C3CCC(=O)N(C4CC4)C3)CC2)cc1 (centres undefined) | 6.8 | 22.2* | -3.6 | i | .
CC(C)NCC(O)COCCOc1ccc(Cl)cc1 (centres undefined) | -3.0 | 4.0 | 0.0 | + | i
Cc1ccc[n+](/C(=C\C(=C=[N-])C#N)C(=O)c2ccc(Cl)cc2)c1 | -3.5 | -1.4 | -13.3 | i | .
COc1ccc(C(C)(O)c2nc(-c3ccccc3)cs2)cc1 (centres undefined) | -1.9 | -3.0 | . | i | .
CCCN(CCC)CCCNC(=O)c1cn(CC)c2ccc(S(=O)(=O)N3CCc4ccccc4C3)cc2c1=O | 8.8 | 5.6 | 9.6 | i | .
O=C(Nc1ccc2nc(-c3cccnc3)[nH]c2c1)C12CC3CC(CC(C3)C1)C2 | -2.9 | 0.5 | 4.3 | . | .
CC1(C)Oc2ccc3ccc(=O)oc3c2CC1O (centres undefined) | 2.6 | 1.2 | 3.2 | + | .
CCOc1ccc(-c2nc(CCl)cs2)cc1 | 1.4 | -3.1 | 4.0 | i | .
O=C(Nc1cc(S(=O)(=O)N2CCOCC2)ccc1N1CCOCC1)c1cn2ccccc2n1 | 6.4 | 7.5 | -2.9 | i | .
C/C=C/c1ccc(OCCOCCNCc2ccccc2)c(OC)c1 | 2.7 | 2.6 | 15.7 | i | .
Cc1ccc2c(c1)c1c3n2CCN(C(=O)C2CC2)C3CCC1 (centres undefined) | -3.8 | -2.8 | 5.8 | + | i
CCOc1ccccc1C1C(C#N)=C(N)Oc2cc(N)ccc21 (centres undefined) | -4.3 | -5.0 | -3.7 | + | i
COc1cc2c(cc1OC)-c1cc(NC3CCCC3)nc(=O)n1CC2 | -0.3 | -0.4 | -10.3 | + | i
CN1C(=O)CC(c2cn(Cc3ccccc3)c3ccccc23)C1=O (centres undefined) | 4.3 | 2.4 | -3.4 | i | .
CCOc1ccc(CCNC(=O)COC(=O)c2cccc(N(C)C)c2)cc1OCC | -2.5 | -0.5 | 5.7 | + | i
CCOC(=O)CNC(=O)c1ccc(C#CC2(O)CCCCC2)cc1 | -3.7 | -1.7 | 4.1 | i | .
O=C(CNC(=O)Cc1ccccc1)NCc1cccs1 | 2.3 | -1.2 | 3.9 | i | .
NNc1nc2ccccc2c(=O)n1Cc1ccccc1 | -2.4 | 4.3 | 7.1 | + | i
COC(=O)c1ccc(COc2ccc3ccc(=O)oc3c2)o1 | 2.5 | 3.7 | . | + | i
CCOC(=O)c1cc(OC)c2cccc(CN3CCC(C)(C(=O)NCCOC)C3)c2c1 (centres undefined) | . | . | . | + | .
CCCCn1c(-c2cccc(Br)c2)nc2cc3[nH]c(=O)c(C(C)C)nc3cc21 | -6.0 | -4.2 | 15.3 | . | .
CCc1nnc(NS(=O)(=O)c2ccc(NC(=O)c3cccc4ccccc34)cc2)s1 | -2.8 | -3.1 | -5.5 | i | .
Cc1ccc(NC(=O)Cn2cccc2)c(Br)c1 | -5.4 | 0.5 | 2.9 | i | .
COC(=O)[C@H](Cc1ccccc1)NC(=O)O[C@@H]1C(=O)c2cc(OC)ccc2O[C@H]1c1ccc(OC)c(Br)c1 | . | . | 31.7 | . | .
CCCc1cc(=O)oc2c(C)c(OCC(=O)N3CCC[C@@H]3C(=O)O)ccc12 | -1.2 | -1.8 | 1.8 | + | i
SMILES | MBD2 inh | UHRF1 binding | UBC13 inh | Neddylation inh | Neddyl inh conf
CCCC(=O)N/C(N)=N/c1nc(C)c2ccccc2n1 | -0.6 | 34.4* | 0.4 | i | .
COc1ccc2oc(C(=O)CCC(=O)O)c(N)c2c1 | -0.2 | 0.7 | -2.3 | + | i
Cc1ccc(C)c(N=Cc2cc3c(cc2[N+](=O)[O-])OCO3)c1 | 8.9 | 37.6* | -50.6 | i | .
Cc1ccc2oc(-c3ccco3)cc(=O)c2c1 | 1.0 | -3.3 | 16.2 | + | +
O=C(CCCc1c[nH]c2ccccc12)N1CCN(c2ccc(N3CCOCC3)nn2)CC1 | 1.1 | -0.4 | 8.8 | + | +
C/C(=N\NC(=O)c1ccc(N2CCCC2=O)cc1)c1ccc(O)cc1O | -7.5 | 0.2 | 5.6 | + | i
COc1ccccc1-c1nnc(N)s1 | 1.7 | -1.6 | -3.6 | + | i
Cc1ccc(NC(=O)CCCN2C(=S)NC(C)(C)CC2C)cc1 (centres undefined) | -0.4 | 0.4 | -9.0 | i | .
CC(=O)c1ccc(NC(=O)COC(=O)c2ccccc2Sc2ccccc2C#N)cc1 | -2.6 | -1.8 | -12.5 | i | .
